# Test results published in publication PMC4336329 (PLoS ONE, 2015).
# Out of some 310,000 compounds screened, about 2,200 (0.71%) showed an effect of 50% or more. The effect is printed as a negative number. Shown is part of a subset that was picked to be rich in strong results.
# Biological target: human ether-à-go-go-related gene (hERG) potassium channel (human, UniProt Q12809)
# Assay: primary screen, population patch clamp on CHO cells stably expressing hERG; higher = less effect of the substance
# human ether-à-go-go-related gene (hERG) potassium channel, sequence (Q12809 whole entry, looked up): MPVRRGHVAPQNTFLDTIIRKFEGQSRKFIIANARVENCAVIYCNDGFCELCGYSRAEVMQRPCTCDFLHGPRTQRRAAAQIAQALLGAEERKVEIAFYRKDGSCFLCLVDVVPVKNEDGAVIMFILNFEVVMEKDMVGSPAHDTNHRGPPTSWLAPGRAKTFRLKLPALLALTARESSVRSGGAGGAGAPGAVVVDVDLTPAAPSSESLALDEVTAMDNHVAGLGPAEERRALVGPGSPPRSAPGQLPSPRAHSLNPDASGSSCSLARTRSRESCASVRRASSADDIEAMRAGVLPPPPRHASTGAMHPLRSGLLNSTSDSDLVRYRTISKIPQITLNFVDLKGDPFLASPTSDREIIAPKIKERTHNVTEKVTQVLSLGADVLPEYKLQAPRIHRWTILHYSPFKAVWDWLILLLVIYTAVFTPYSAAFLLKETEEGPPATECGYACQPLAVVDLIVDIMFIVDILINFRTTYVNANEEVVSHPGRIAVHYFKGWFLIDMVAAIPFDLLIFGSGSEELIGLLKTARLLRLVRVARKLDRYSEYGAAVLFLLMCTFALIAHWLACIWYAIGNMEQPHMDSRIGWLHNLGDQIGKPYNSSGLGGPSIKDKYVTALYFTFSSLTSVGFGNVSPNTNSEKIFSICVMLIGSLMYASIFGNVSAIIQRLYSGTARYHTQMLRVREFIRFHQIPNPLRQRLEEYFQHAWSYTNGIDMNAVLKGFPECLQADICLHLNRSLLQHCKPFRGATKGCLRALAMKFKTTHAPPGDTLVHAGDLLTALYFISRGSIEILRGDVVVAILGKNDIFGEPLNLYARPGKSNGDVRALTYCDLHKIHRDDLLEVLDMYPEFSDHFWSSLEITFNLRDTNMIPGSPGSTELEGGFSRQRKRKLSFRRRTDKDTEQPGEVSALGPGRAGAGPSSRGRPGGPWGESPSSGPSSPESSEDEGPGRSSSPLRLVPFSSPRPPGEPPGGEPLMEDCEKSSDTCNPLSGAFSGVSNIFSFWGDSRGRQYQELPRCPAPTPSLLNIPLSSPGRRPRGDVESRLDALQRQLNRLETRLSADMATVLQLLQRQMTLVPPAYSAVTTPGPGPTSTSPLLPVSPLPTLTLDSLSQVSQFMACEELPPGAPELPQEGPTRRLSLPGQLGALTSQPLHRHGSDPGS
row,SMILES,"hERG current change (%, negative = inhibition) at 1uM [%]"
1,C=CCc1ccc(OCC(O)CN2CCN(Cc3ccccc3)CC2)c(OC)c1.Cl (stereo not drawn),-10.6
2,C=CCNC(=O)CSc1ccc(Cl)cc1,13.7
3,Cc1ccc2nc(C)c3c(c2c1)N(c1ccccc1)CC3,-70
4,CC1CCCCC1NC(=O)Cn1cccc1C(=O)c1ccccc1 (stereo not drawn),14
5,COc1cc(OC)c2ccc(=O)oc2c1C(CCN1CCCC1)c1ccc2c(c1)OCO2 (stereo not drawn),-7.33
6,CCOc1cc(NC(=S)NCCCN2CCOCC2)c(OCC)cc1NC(=O)c1cccc(F)c1,-0.782
7,CSc1ccc(C(=O)C2CCCN(Cc3cccnc3)C2)cc1 (stereo not drawn),-4.37
8,Cc1ccc(-n2ncc3c2CC(C)(C)CC3NC(=O)c2ccc[n+]([O-])c2)cc1 (stereo not drawn),7.22
9,Cc1ccc2c(c1)CC1(CN2C)C(=O)NC(=O)N(C(C)C)C1=O (stereo not drawn),19.3
10,COc1ccccc1-c1nnc(SCC(=O)NC2CCS(=O)(=O)C2)n1CCc1ccccc1 (stereo not drawn),11.2
11,COc1ccc2[nH]c3c(NCCCOC(C)C)ncnc3c2c1,22.8
12,Cc1cccn2c(=O)c3cc(C(=O)NCCN4CCOCC4)c(=N)n(Cc4ccc(F)cc4)c3nc12,-13.3
13,CCN(CC)CCCNC(=S)Nc1ccc(Br)cc1,-8.09
14,CCOC(=O)C1CCCN(CCCc2ccccc2)C1 (stereo not drawn),-2.62
15,CCOC(=O)C1CCN(C(=O)CSC2=NCCS2)CC1,8.93
16,Cl.O=C(NCCCN1CCOCC1)c1ccc(Cl)c(S(=O)(=O)N2CCCCCC2)c1,-18.9
17,COCC(=O)N1CCC(Oc2ccc(C(=O)NCc3cnc(C)cn3)cc2)CC1,13
18,CC(C)N(C)C1CCN(C(=O)Nc2ccc(Cl)c(Cl)c2)CC1,-19.5
19,COc1ccc(CC2(CO)CCN(C(C)Cc3ccc(Cl)cc3)CC2)cc1 (stereo not drawn),-80
20,O=C(NCCc1ccccc1)C(=O)Nc1ccc([N+](=O)[O-])cc1,11
21,Cc1nc2scc(C)n2c(=O)c1S(=O)(=O)Nc1ccc(N2CCOCC2)cc1,5.65
22,Cc1ccc(OCCOCCN2CCN(C)CC2)c(C(C)(C)C)c1.O=C(O)C(=O)O,13.2
23,CN(C)CCCN(C(=O)c1ccco1)c1nc2ccc(Cl)cc2s1.Cl,-14.7
24,Cc1ccc(S(=O)(=O)N2CCCC2C(=O)Nc2nc3c(s2)CCCC3)cc1 (stereo not drawn),13.2

row,SMILES,"hERG current change (%, negative = inhibition) at 1uM [%]"
1,Cl.O=C(NCCCn1ccnc1)c1ccc(N2CCCCCC2)c([N+](=O)[O-])c1,-51.6
2,CC(=O)c1ccc(N2CCN(CC(O)COCc3ccco3)CC2)cc1 (stereo not drawn),-29.3
3,COc1ccc(CC2(CO)CCN(Cc3ccc4nsnc4c3)CC2)cc1,-4.45
4,COCCn1c(=N)c(C(=O)NCCc2ccccc2)cc2c(=O)n3cccc(C)c3nc21,-86.1
5,C/C(=N/NC(=O)c1ccc(Br)o1)c1cccc(NC(=O)c2ccc(C)o2)c1,-58
6,CC(C)CNc1c2c(nc3ccccc13)CCC2.Cl,-33.5
7,CCOC(=O)N1CCN(C(C)C(=O)c2c[nH]c3ccccc23)CC1 (stereo not drawn),-0.111
8,CCCCOc1ccc(NC(=O)CN2CCN(Cc3ccccc3)CC2)cc1,1.72
9,CN(C)c1ccc(C(=O)Nc2ccc(O)c3c(=O)cc(-c4ccccc4Cl)oc23)cc1,2.71
10,Cc1cc(-n2cccn2)ccc1CN1CCN(C2CCCC2)C(CCO)C1 (stereo not drawn),-54.2
11,O=S(=O)(c1ccc(=S)[nH]c1)N1CCCCC1,16.8
12,O=C(NCc1cccnc1)c1ccc(CS(=O)(=O)Cc2ccc(Cl)cc2)o1,3.03
13,Cc1ccc(-n2ccnc(SCC(=O)NC3CCCCC3)c2=O)cc1F,14.5
14,CCOCC(=O)Nc1c(C(=O)N2CCN(c3ncccn3)CC2)oc2ccccc12,5.42
15,CCC1CCCCN1CCCNC(=O)c1cn(CC)c2ccc(S(=O)(=O)N(C)C3CCCCC3)cc2c1=O (stereo not drawn),-75.5
16,COc1ccc(C(=O)N/C(=C/c2ccc(Cl)cc2)C(=O)NCc2ccncc2)cc1,-38.4
17,CN(C)S(=O)(=O)c1ccc2nnn(O)c2c1,7.89
18,CCCCCNC(=O)[C@@H]1CSC2c3ccccc3C(=O)N21 (stereo partly drawn),14
19,O=C(OCc1cc(=O)n2c(n1)sc1ccccc12)c1ccc(O)cc1,17.3
20,CCOC(=O)C1(Cc2ccc(Cl)cc2)CCN(C(=O)C2=NNC(=O)CC2)CC1,-61.2
21,Cc1cnc(-c2nnc(N(C)C(=O)c3cccnc3)s2)cn1,10.2
22,COc1ccccc1NC(=O)CSc1nnnn1C,16.4
23,COc1ccc(CNC(=O)C2CSC(=O)C2)cc1 (stereo not drawn),8.88
24,Fc1ccc(N2Cc3ccsc3C=N2)cc1,9.09

row,SMILES,"hERG current change (%, negative = inhibition) at 1uM [%]"
1,Nc1nc(CN2CCN(C(=O)c3ccco3)CC2)nc(Nc2cccc(Cl)c2)n1,-76.3
2,O=C(/C=C/c1ccc(F)cc1)N1CCCN(C(=O)/C=C/c2ccc(F)cc2)CC1,-84.7
3,Cl.Clc1ccc(-c2ccc(CNCc3ccccn3)o2)cc1,-5.94
4,CC1(C)Cc2c(cnn2-c2ccc(F)cc2)C(NC(=O)C(C)(C)O)C1 (stereo not drawn),12.6
5,Cc1cccn2c(=O)c3cc(C(=O)NCc4ccco4)c(=N)n(C(C)C)c3nc12,-84.9
6,CSc1ccc(CN(C)CC(=O)Nc2c(F)cccc2F)cc1.O=C(O)C(=O)O,7.89
7,COc1ccc(C(CCNCc2ccc(N(C)C)cc2)c2ccccc2OC)cc1 (stereo not drawn),-18.4
8,COc1ccc(N/C(N)=N/c2nc(C)cc(C)n2)c(OC)c1,-2.86
9,CCOC(=O)C1(Cc2ccccc2)CCCN(CCCn2cccn2)C1 (stereo not drawn),3.88
10,CCCCN(C)C(=O)C1CCN(Cc2cccnc2)CC1,10.1
11,CC1CN(C(=O)COC(=O)COc2ccc(C#N)cc2)CC(C)O1 (stereo not drawn),11.6
12,O=C(CSc1nc2c(sc3ccccc32)c(=O)n1CCCN1CCCC1)NCc1ccco1,-70.1
13,CCOC(=O)N1CCN(C(=O)Cn2cc3c(n2)CCCC3)CC1,-51.2
14,COC(=O)c1ccc(N2CCCCC2)c(NS(=O)(=O)c2ccc(C)cc2)c1,12.6
15,COc1ccc([N+](=O)[O-])c(OC)c1C(=O)NC(=O)Nc1c(F)c(F)c(F)c(F)c1F,4.71
16,CCOC(=O)C1CCN(C(=O)N(CC)CC)CC1,3.77
17,COc1ccc(S(=O)(=O)N2CCN(C/C=C/c3ccccc3)CC2)cc1F,8.5
18,Cc1ccc(C(=O)N/C(=C\c2ccc(F)cc2)C(=O)NCc2ccncc2)cc1,-81.2
19,COCCNC(=O)c1ccccc1NC(=O)c1ccccc1N(C)S(=O)(=O)c1ccc(C)cc1,8.36
20,CC1(c2ccc(OC(F)F)cc2)NC(=O)N(CC(=O)Nc2ccc(N3CCCCC3)cc2)C1=O (stereo not drawn),18
21,Cc1ccc(-n2c(SCC(=O)N/N=C/c3ccc(C)s3)nnc2-c2ccccc2)cc1,7.01
22,c1ccc(-c2nc3nonc3c3nc4ccccc4n23)cc1,-1.03
23,CCCc1n[nH]c2c1/C(=N\OCC)CC(C)(C)C2,12.8
24,CCN(CCn1cccn1)C(=O)CC1C(=O)NCCN1Cc1ccc(OC)c(OC)c1 (stereo not drawn),2.76

row,SMILES,"hERG current change (%, negative = inhibition) at 1uM [%]"
1,CCCCN(C)C(=O)C1CCN(Cc2cccc(OCc3ccccc3)c2)CC1.O=C(O)C(=O)O,-35.6
2,COc1ccc(C(=O)C2CCCN(CCO)C2)c(C)c1 (stereo not drawn),12.5
3,CN(C)S(=O)(=O)N1CCC(CO)(CCc2ccccc2)CC1,12
4,Cc1[nH]nc(NCCO)c1[N+](=O)[O-],-3.88
5,CCC(=O)N1CCN(c2ccccc2NC(=O)c2ccc(-c3cccc([N+](=O)[O-])c3)o2)CC1,-3.2
6,COCCn1c(SCC(=O)c2c(N)n(C3CC3)c(=O)[nH]c2=O)nnc1-c1ccc(Cl)cc1,13.5
7,O=c1[nH]c(CN2CCN(C/C=C/c3ccccc3)CC2)nc2cc(Cl)ccc12,-108
8,Cc1ccc(C(=O)N/C(=C/c2ccccc2)C(=O)NCc2ccncc2)cc1,-37.7
9,COc1ccc2c(C=O)c[nH]c2c1,6.81
10,N#Cc1ccc(OCC(O)CN2CCN(C(c3ccccc3)c3ccccc3)CC2)cc1 (stereo not drawn),-69.5
11,O=C(Cc1ccccc1)Nc1ccc(SC(F)F)cc1,2.98
12,CNC(=O)c1[nH]cnc1C(=O)N[C@@H](CC(C)C)C(=O)OCc1ccccc1,-51.8
13,Cc1ccc(C(=O)N/C(=C\c2ccc(Cl)cc2)C(=O)NCCCN2CCOCC2)cc1,-78.6
14,O=C(Cn1cnc2ccccc21)Nc1ccc(F)c(F)c1,3.75
15,c1ccc(CCCN2CCOCC2)cc1,22.1
16,CCCn1c(SCc2ccccn2)nc2c1c(=O)n(C)c(=O)n2C,16.5
17,O=C(c1ccco1)N1CCN(C(=O)c2ccc(-c3ccc(Cl)cc3)o2)CC1,-67.5
18,Cl.Fc1ccc(C(OCCN2CCCC2)c2ccc(Br)cc2)cc1 (stereo not drawn),-66
19,CCOC(=O)c1c(N2CCN(c3ccccc3)CC2)cc(C)nc1C.O=C([O-])C(=O)[O-],-69
20,Fc1ccc(CNCCc2ccc3c(c2)OCO3)cc1,13.8
21,CCN1CCN(S(=O)(=O)c2ccc(Cl)c(C(=O)NC(C)c3ccccc3Cl)c2)CC1 (stereo not drawn),5.99
